This note sets out measurements from PubChem BioAssay.

The nature of assay [1]: small molecules captured by biotinylated probe aFSTL3 – biochemical, small-molecule microarray, fluorescence 635/667, stem cell growth factor project, primary screen (AID 1064).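 Also: measures binding of the biotinylated anti-FSTL3 antibody to printed compounds.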 Particulars: higher = more signal.
A short description of assay [2]: binders from COS7 lysate, DM2A8 probe, primary screen, torsin A project, cell lysate, small-molecule microarray, fluorescence 635/667 (AID 1065). Particulars: higher = more signal, COS7 lysate expressing mutant human TOR1A.
Assay [3] can be described thus: small molecules captured by biotinylated probe aFGF2 – biochemical, small-molecule microarray, fluorescence 635/667, stem cell growth factor project, primary screen (AID 1067).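 Also: measures binding of biotinylated aFGF2 protein to printed compounds on slides; z-score merges feature fluorescence and signal-to-noise across triplicate slides.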 Particulars: higher = more signal.
Assay [4] can be described thus: small molecules captured by biotinylated probe aFGF10 – biochemical, small-molecule microarray, fluorescence 635/667, stem cell growth factor project, primary screen (AID 1071).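 Also: score merges 667 nm spot intensity and signal to noise from triplicate slides.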 The settings on record: higher = more signal.
The target of assay [5] is Neurogenic locus notch homolog protein 2 (Homo sapiens) (UniProt Q04721). Put plainly: small molecules binding Notch2 protein – biochemical, small-molecule microarray, 635 nm fluorescence, stem cell growth factors, primary screen (AID 1073). Particulars: higher = more signal.
Assay [6] has as its target Pro-neuregulin-1, membrane-bound isoform (Homo sapiens) (UniProt Q02297). Put plainly: small molecules binding neuregulin-1 protein – biochemical, small-molecule microarray, fluorescence 635/667, psychiatric disease protein project, primary screen (AID 1075).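 Also: score combines 667 nm spot fluorescence with signal to noise.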 The settings on record: NRG1 binding, 635 nm fluorescence, higher = more signal.
In assay [7] the test system is Neuregulin-1 EGF-like domain. The assay can be described thus: small molecules binding NRG1 EGF domain – biochemical, small-molecule microarray, 635 nm fluorescence, primary screen (AID 1081).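 Also: binding of the protein to compounds printed on small-molecule microarray slides.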 Particulars: higher = more signal.
Assay [8] is described as follows: FRG1 expression reporter modulators in myotubes – cell-based, C2C12 myotubes, firefly/Renilla luciferase, luminescence, FRG1 inhibition for FSHD, primary screen (AID 1084). Particulars: FRG1 promoter luciferase, higher = more signal, called active from +8 up or from −8 down.
Assay [9] in a line: small molecules captured by biotinylated probe aFST – biochemical, small-molecule microarray, fluorescence 635/667, stem cell growth factor project, primary screen (AID 1086).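 Also: score merges 667 nm fluorescence with signal-to-noise of each printed compound spot.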 The settings on record: higher = more signal.
Assay [10] can be described thus: binders of probe aHhip on microarray, primary screen, stem cell growth factor project, biochemical, small-molecule microarray, fluorescence 635/667 (AID 1087).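 Also: score merges spot fluorescence at 667nm with spot signal to noise ratio.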 Particulars: higher = more signal.

The source made the active and inactive calls.

Neurogenic locus notch homolog protein 2 (Homo sapiens), sequence (Q04721 whole entry, looked up, canonical isoform): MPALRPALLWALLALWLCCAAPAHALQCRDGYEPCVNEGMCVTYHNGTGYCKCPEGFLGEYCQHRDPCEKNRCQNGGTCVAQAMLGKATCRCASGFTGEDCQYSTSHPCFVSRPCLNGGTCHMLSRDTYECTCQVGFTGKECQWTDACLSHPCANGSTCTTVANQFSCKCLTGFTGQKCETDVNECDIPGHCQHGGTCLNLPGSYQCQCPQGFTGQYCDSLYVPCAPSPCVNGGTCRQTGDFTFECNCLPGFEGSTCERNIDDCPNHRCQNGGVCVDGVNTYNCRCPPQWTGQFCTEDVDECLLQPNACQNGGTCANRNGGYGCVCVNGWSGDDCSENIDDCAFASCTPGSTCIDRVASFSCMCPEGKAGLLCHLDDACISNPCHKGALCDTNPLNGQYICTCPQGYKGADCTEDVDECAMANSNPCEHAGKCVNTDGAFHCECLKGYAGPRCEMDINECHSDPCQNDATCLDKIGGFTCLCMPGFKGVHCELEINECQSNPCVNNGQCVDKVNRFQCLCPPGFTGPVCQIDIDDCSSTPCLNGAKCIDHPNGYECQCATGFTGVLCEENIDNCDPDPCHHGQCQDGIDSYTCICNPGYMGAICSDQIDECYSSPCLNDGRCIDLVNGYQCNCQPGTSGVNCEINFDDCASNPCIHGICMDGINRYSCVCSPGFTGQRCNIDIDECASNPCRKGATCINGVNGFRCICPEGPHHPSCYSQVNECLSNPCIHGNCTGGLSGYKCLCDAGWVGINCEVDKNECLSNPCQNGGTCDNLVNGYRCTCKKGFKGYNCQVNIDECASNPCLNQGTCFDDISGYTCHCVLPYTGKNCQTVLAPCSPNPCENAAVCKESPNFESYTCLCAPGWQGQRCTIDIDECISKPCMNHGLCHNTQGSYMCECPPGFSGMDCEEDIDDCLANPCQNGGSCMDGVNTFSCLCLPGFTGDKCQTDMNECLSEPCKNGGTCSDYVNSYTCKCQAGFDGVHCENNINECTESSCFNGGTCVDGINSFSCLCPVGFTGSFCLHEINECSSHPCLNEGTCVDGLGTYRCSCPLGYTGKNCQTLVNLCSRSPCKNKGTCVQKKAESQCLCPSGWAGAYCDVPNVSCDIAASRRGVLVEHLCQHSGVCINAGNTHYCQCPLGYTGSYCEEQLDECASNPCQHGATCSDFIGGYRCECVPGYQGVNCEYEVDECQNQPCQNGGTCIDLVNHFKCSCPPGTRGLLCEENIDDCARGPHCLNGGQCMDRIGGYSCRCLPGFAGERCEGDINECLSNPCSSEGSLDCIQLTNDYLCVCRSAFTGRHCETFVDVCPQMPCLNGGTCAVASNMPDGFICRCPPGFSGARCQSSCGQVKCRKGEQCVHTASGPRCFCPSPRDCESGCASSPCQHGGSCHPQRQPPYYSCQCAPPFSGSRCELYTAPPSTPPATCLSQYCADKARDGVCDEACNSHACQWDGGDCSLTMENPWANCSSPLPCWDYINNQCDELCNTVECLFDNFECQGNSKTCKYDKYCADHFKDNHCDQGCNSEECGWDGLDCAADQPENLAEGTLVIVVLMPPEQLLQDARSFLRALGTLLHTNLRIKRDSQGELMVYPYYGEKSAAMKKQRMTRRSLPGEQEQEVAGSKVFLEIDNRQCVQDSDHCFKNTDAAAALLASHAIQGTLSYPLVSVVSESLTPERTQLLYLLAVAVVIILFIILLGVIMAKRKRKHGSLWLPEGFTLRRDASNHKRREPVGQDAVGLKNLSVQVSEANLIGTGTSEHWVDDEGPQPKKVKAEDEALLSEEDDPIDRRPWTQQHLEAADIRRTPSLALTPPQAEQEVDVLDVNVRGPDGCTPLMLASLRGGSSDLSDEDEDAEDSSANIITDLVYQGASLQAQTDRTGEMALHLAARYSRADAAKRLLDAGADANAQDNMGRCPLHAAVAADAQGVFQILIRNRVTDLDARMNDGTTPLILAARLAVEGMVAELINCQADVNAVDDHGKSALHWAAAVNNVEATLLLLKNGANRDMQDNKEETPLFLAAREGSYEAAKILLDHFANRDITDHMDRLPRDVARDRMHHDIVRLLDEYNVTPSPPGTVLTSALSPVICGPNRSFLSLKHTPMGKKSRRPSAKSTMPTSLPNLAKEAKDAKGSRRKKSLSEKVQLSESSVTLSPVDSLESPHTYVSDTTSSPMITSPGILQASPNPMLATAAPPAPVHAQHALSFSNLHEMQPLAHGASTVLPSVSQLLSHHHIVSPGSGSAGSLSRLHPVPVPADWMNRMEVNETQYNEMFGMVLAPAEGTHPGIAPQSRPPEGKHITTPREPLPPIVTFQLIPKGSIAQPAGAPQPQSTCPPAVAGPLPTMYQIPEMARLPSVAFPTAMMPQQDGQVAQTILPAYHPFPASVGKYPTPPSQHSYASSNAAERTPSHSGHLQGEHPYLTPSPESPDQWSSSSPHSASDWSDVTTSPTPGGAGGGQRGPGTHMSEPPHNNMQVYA
Pro-neuregulin-1, membrane-bound isoform (Homo sapiens), sequence (Q02297 whole entry, looked up, the tested form may be a part, canonical isoform): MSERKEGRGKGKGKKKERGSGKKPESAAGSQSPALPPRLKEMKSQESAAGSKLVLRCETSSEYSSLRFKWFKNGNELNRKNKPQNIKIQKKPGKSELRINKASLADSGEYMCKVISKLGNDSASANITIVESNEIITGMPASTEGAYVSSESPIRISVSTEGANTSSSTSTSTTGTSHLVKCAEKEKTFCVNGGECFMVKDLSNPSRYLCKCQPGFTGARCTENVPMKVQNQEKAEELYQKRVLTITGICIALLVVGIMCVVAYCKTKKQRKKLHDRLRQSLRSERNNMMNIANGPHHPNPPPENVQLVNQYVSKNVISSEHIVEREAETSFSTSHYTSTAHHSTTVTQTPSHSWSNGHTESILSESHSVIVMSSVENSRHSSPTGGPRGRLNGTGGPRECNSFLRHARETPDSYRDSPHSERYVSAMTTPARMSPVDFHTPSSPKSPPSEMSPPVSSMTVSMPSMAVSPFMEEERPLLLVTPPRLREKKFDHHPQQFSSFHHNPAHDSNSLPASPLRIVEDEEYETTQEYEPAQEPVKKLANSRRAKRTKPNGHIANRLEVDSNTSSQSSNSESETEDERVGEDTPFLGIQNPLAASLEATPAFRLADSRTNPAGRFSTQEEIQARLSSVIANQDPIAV

As for `COc1ccc([Si](C)(C)[C@H]2[C@H](CCO)O[C@@]3(C(=O)N(Cc4cccc(NC(=O)[C@H](C)O)c4)c4ccccc43)[C@@H]2C)cc1`, the composite z-score in assay [1] was -0.456; in assay [2] it was 0.634; in [3] it was -0.101; in assay [4], 0.136; in assay [5], 0.612; in assay [6], 0.84. The composite z-score in assay [7] is 1.22; in [9] it was -0.0054; in [10], 0.212. Also, the z-score in assay [8] was -2.68 (inactive).
With `COC(=O)[C@H](C)NC(=O)CCC1CC(OC(=O)NCCc2ccc(F)cc2)CC2(CCCC(COC(=O)NCC(c3ccccc3)c3ccccc3)O2)O1` (stereo not given in full), the composite z-score in assay [1] was -0.342; in [2], -0.266; in assay [3] it was -0.124; in assay [4], 0.462; in assay [5] it was 1.29; in assay [6], 0.846. Moreover, the values for the composite z-score in assay [7], in assay [9] and in assay [10] were 1.2, 0.107 and -0.247, respectively. In addition, the z-score in [8] is 1.38 (inactive).
As for `CCOC(=O)NN=C1C[C@@H](O)[C@@H](O)[C@@H]2[C@@H]3C(=O)N(C4CCCCC4)C(=O)[C@@H]3CC[C@H]12`, the composite z-score in [1] is -0.242; in assay [2], 0.459; in assay [3], -0.067; in assay [4], 0.267; in assay [5], 0.932; in [6] it was 0.215. Further, the composite z-score in assay [7] was 0.444; in [9], 0.142; in assay [10] it was -0.0994. Also, in [8], the z-score was 0.228 (inactive).
For `CCCCCCc1nc(CCCc2cc3c(c(CCCCCC)n2)[Si](C(C)C)(C(C)C)O[C@H]3c2ccccc2)cc2c1[Si](C(C)C)(C(C)C)O[C@H]2c1ccccc1`, the composite z-score was -0.342 in assay [1]; -0.244 in [2]; -0.109 in assay [3]; -0.217 in assay [4]; -0.253 in [5]; -0.47 in [6]. The composite z-score in assay [7] was -0.744; in assay [9], 0.163; in [10] it was -0.277. Besides, in assay [8], the z-score is -0.364 (inactive).
As for `COCCOC(=O)N1C(=O)[C@@]2(c3cc(C#CCNC(N)=O)ccc31)[C@H](c1ccc(O)cc1)N1[C@H](c3ccccc3)[C@H](c3ccccc3)OC(=O)[C@H]1[C@@H]2C(=O)N1CCCCCCC1`, the composite z-score in assay [1] is 0.282; in assay [2], 0.384; in assay [3] it was -0.0022; in [4], 0.646; in [5], 1.1; in [6], 0.523. The composite z-score in [7] is 1.07; in [9], 1.2; in assay [10], -0.0491. Further, the z-score in [8] was -0.199 (inactive).
As for `CN1C(=O)[C@@]2(CCC(=O)OC(C)(C)C)N=C(c3ccc(OCCCO)cc3)O[C@H]2c2ccccc21`, the composite z-score in assay [1] is -0.195; in assay [2] it was 0.756; in assay [3], -0.0948; in assay [4], 0.124; in assay [5], 0.244; in assay [6], 0.859. Also, the composite z-score in assay [7] was 1.13; in assay [9], 0.183; in [10], -0.186. Further, the z-score in assay [8] was -0.105 (inactive).
`C#C[C@@H](CC)O[Si](C#Cc1ccc(Oc2ccccc2)cc1)(C(C)C)C(C)C`: the composite z-score in assay [1] was -0.321; in assay [2], 0.438; in assay [3] it was -0.201; in assay [4] it was 0.247; in assay [5], 0.824; in [6], 0.108. Besides, the composite z-score is 0.0426 in [7], 0.168 in [9] and -0.0193 in assay [10]. Besides, the z-score in assay [8] is 0.364 (inactive).
Take `CCN1C(=O)[C@H]2[C@H]3[C@H](O)[C@H](O)CC(=NOC(C)CN4CCCCc5nc(C)c(C)cc54)[C@@H]3CC[C@H]2C1=O` (stereo not given in full): the composite z-score is -0.698 in assay [1]; 0.532 in [2]; -0.138 in [3]; 0.223 in assay [4]; 0.462 in [5]; -0.531 in assay [6]. Moreover, the composite z-score in assay [7] was -0.274; in assay [9], 0.253; in [10] it was 0.119. In addition, the z-score in assay [8] was 0.682 (inactive).
For the compound `O=C(NN=C1C[C@@H](O)[C@@H](O)[C@@H]2[C@@H]3C(=O)N(c4cccc(Oc5ccccc5)c4)C(=O)[C@@H]3CC[C@H]12)OCc1ccccc1`, the composite z-score was -0.0678 in assay [1]; 0.249 in assay [2]; -0.101 in assay [3]; 0.0108 in [4]; 0.176 in assay [5]; 0.301 in assay [6]. For the same compound, the composite z-score in assay [7] is -0.533; in assay [9] it was 0.182; in [10], -0.249. The z-score in assay [8] was 0.723 (inactive).
With `O=C1[C@H]2[C@H]3[C@H](O)[C@H](O)CC(=NOCc4ccccc4)[C@H]3CC[C@H]2C(=O)N1C[C@@H]1CCCO1`, the composite z-score in assay [1] is -0.493; in [2], -0.259; in assay [3], -0.133; in assay [4], 0.717; in assay [5], 0.564; in [6] it was 0.512. Further, the figures for the composite z-score in [7], in [9] and in [10] were 0.792, 0.14 and -0.123, respectively. The z-score in [8] was -0.187 (inactive).
As for `CC(CCC(=O)OC[C@H]1O[C@H](C#Cc2ccccc2)C=C[C@@H]1Oc1ccc(C)cc1)=NOC[C@@H](O)[C@H]1O[C@@H]2OC(C)(C)O[C@@H]2[C@H]1O`, the composite z-score was -0.378 in assay [1]; -0.587 in assay [2]; -0.229 in assay [3]; -0.44 in [4]; -0.836 in assay [5]; -0.116 in assay [6]. The composite z-score in assay [7] is -0.0458; in assay [9], -0.865; in [10], -0.172. In assay [8], the z-score is 0.0054 (inactive).
With `O=C1[C@H]2[C@H]3[C@H](O)[C@H](O)CC(=NOCc4ccccc4)[C@H]3CC[C@H]2C(=O)N1c1ccc(F)cc1F`, the composite z-score was -0.426 in assay [1]; -0.0076 in [2]; -0.0561 in [3]; 0.0471 in assay [4]; -0.0497 in assay [5]; 0.757 in [6]. The composite z-score is 0.106 in assay [7], -0.314 in assay [9] and -0.214 in [10]. In [8], the z-score is 0.131 (inactive).
On to `O=C1[C@H]2[C@H]3[C@H](O)[C@H](O)CC(=NOCc4ccccc4)[C@@H]3CC[C@H]2C(=O)N1Cc1ccccc1`, for which the composite z-score is -0.226 in [1]; 0.304 in assay [2]; -0.125 in assay [3]; 0.264 in [4]; 0.758 in assay [5]; -0.0975 in [6]. Further, the results for the composite z-score in [7], in assay [9] and in [10] were 0.272, 0.281 and -0.0672, respectively. The z-score in assay [8] was 0.341 (inactive).
